Inconclusive results are not listed. Where a call stands in place of a potency, no number is given. Values without a mark were called inactive. Calls of active or inactive are those of the source. The call rests on the fitted dose curve; in most records, active means well fitted inhibition curve with a large enough effect; inconclusive means small, poorly fitted or top-dose-only effect; inactive means no such curve, though single readings can be large or run the other way.
The molecules below were run against Luciferin 4-monooxygenase (Photinus pyralis) (UniProt P08659) (assay: Confirmatory firefly luciferase (FLuc) qHTS assay for identification of artifact compounds). Details: purified FLuc enzyme, luminescence, 5 min; series mostly up to 38.9 µM.
Source text: PI: Alexander Tropsha Ph.D. UNC Eshelman School of Pharmacy University of North Carolina, Chapel Hill, North Carolina Hits from high-throughput screening (HTS) of chemical libraries are often false positives due to their interference with the assay detection technology. In response to this problem, we generated the largest publicly available library of chemical liabilities and developed a free webtool to predict HTS artifacts, both of which are described herein. More specifically, we generated, curated, and integrated HTS datasets for thiol reactivity, redox activity, and luciferase (firefly and nano) activity. Using these curated datasets, we developed and validated several Quantitative Structure-Interference Relationship (QSIR) models to predict nuisance behavior. […] These models were employed for virtual profiling of the National Center for Advancing Translational Science's (NCATS) in-house library, and 256 compounds for each assay were selected for the experimental validation of nuisance behavior. The BA for these external predictions ranged from 58 to 78% for compounds within the applicability domains of the models. […] The models developed in this study, along with aggregation models previously developed by our group (SCAM Detective) were implemented in "Liability Predictor," an online tool which may be used as part of chemical library design or for triaging HTS hits. Both the models and the curated datasets are publicly available at https://liability.mml.unc.edu/.
PROTOCOL TABLE SEQUENCE No. (e.g., 1, 2, 3, etc.); […] (e.g., Cells, Incubation, Reagent, etc.); VALUE; DESCRIPTION. 1; Reagent; 3 uL; Luciferase substrate mixture. 2; Compounds and control; 16 nL; Kalypsis pin tool (Wako USA) equipped with a 1536-well pin head. 3; Incubation; 15 min. 4; Reagent; 1 uL; Luciferase enzyme. 5; Incubation; 5 min. 6; Detection; Luminescence, ViewLux microplate reader. NOTES (numbers refer to Sequence numbers above) 1. 3 uL of luciferase substrate mixture containing D-luciferin and ATP (final concentrations of 10 uM and 10 uM, respectively) in assay buffer (10 mM Mg-acetate, 0.01% Tween-20, 0.05% bovine serum albumin, 50 mM Tris acetate, pH 7.6) was dispensed into all wells of a 1536-well assay plate (solid-bottom white plate; Greiner Bio One, Monroe, NC). 2. A Wako Pin-tool (Wako Automation, Richmond, VA) was used to transfer 16 nL of compounds (consisting of 7-plates in qHTS format, final concentration range 18.3 nM to 114 uM) or control PTC124 (final concentration range 1.22 nM to 40 uM). 3. 15 min. incubation at room temperature protected from light. 4. 1 uL of luciferase enzyme (final concentration 10 nM, Photinus pyralis luciferase) or buffer was dispensed for a final assay volume of 4 uL. 5. Plates were centrifuged (121xg, 15 seconds) and incubated for 5 minutes. 6. Samples were read for luminescence on a ViewLux CCD imager (PerkinElmer). Data were normalized to no-enzyme (0% activity) and no-inhibitor (DMSO; 100%) controls and the resulting percent inhibition data were fitted to a 4-parameter Hill equation using NCATS in-house software.
Potency means the concentration at half of the fitted maximal effect.

SMILES	Potency	activity change, negative = inhibition
COc1ccc(NC(=O)c2cc(-c3ccccc3O)no2)cc1	inactive	–
COc1ccc(-n2c(=O)c3ccc(C(=O)NCc4ccc(C)cc4)cc3n(Cc3ccc(Cl)cc3)c2=O)cc1	inactive	–
Cc1ccc(-c2nc(S(=O)(=O)c3ccc(C)cc3)c(N3CCCCC3)o2)cc1	inactive	–
C[C@@H]1OC(OC2C(OC3CC[C@@]4(C)C5CC=C6C7CC(C)(C)CC[C@@]7(C(=O)O)CCC6(C)C5(C)CCC4[C@]3(C)CO)OCC(O)C2O)C(O)C(O)C1O (stereo not given in full)	inactive	–
COCCNC(=O)CCCn1c(SCC(=O)Nc2cccc(C)c2)nc2c(sc3ccccc32)c1=O	inactive	–
C=C[C@](C)(O)CCC1C(=C)CC(O)C2C(C)(C)CCCC12C (stereo not given in full)	inactive	–
CC1CCCCN1S(=O)(=O)c1cc2c3c(c1)CC(=O)N3CCC2 (stereo not given)	inactive	–
CCCc1cc(=O)[nH]c(Nc2cc(C)ccc2OC)n1	inactive	–
CCN(Cc1cccc(S(=O)(=O)O)c1)c1ccc(C(=C2C=CC(=[N+](CC)Cc3cccc(S(=O)(=O)O)c3)C=C2)c2ccccc2S(=O)(=O)[O-])cc1	12.2 µM (active)	–
Cc1cccc(C(=O)Nc2ccc(-c3nc4ncccc4o3)cc2C)c1	inactive	–
Cc1cc(C)n2ncc(C(=O)Nc3ccc(-c4cn[nH]c4)cc3)c2n1	inactive	–
NCCCNCCCCNCCCNC(=O)CCc1ccc(O)cc1	–	2.14% [at 7.25 µM]
C[C@H](NC(c1ccc(F)cc1)c1ccc2cccnc2c1O)c1ccccc1 (stereo not given in full)	inactive	–
O=C(O)CCCC/C=C\C[C@@H](O)/C=C/C=C/C=C\[C@@H](O)CCCC(=O)O	–	-5.27% [at 0.322 µM]
c1cc(CNc2ccnc(-c3ccc4c(c3)OCO4)n2)ccn1	inactive	–
O=C(c1ccc2c(c1)N(Cc1ccccc1)C(=O)c1ccccc1S2(=O)=O)N1CCN(c2ccccc2)CC1	inactive	–
NC(=O)c1ccc(-c2noc(-c3cccc(Cl)c3)n2)cc1	inactive	–
O=c1cc(-c2ccc(O)cc2)oc2cc(O[C@H]3OC(CO)C(O)C(O)C3O)cc(O)c12 (stereo not given in full)	inactive	–
C[C@@H]1CC2(OC3C[C@@]4(C)C5=CC[C@H]6C(C)(C)C(O[C@@H]7OC[C@@H](O)[C@H](O)[C@H]7O)CC[C@@]67C[C@@]57CC[C@]4(C)C31)OC(O)C1(C)OC21 (stereo not given in full)	inactive	–
COC(=O)CN1C(=O)[C@@H]2[C@H](C1=O)[C@@H]1CC(C(=O)OC)=C[C@@H](C(=O)OC)C3C1=C(C(=O)C31CCCCC1)[C@@H]2C (stereo not given in full)	inactive	–

SMILES	Potency	activity change, negative = inhibition
CCOc1ccc(N=C(C)Nc2ccc(OCC)cc2)cc1	inactive	–
CCOc1ccc(OCC(=O)NCCS(=O)(=O)N2CCN(c3cccc(Cl)c3)CC2)cc1	inactive	–
O=C1Nc2ccccc2/C1=C\c1ccc(O)cc1	inactive	–
CCCCCCCCCCCCCCCC(=O)N[C@@H](COP(=O)(O)O)C(=O)O	inactive	–
Cc1nc(-c2ccc(Cl)cc2)sc1CCNC(=O)c1ccco1	inactive	–
CCCCNS(=O)(=O)c1ccc2nc(-c3cccnc3)cc(C(=O)NCCC)c2c1	inactive	–
CCCCN(CCCC)C(=O)c1cc2c(=O)n3ccccc3nc2s1	inactive	–
COc1cccc(C2c3c(ncn(-c4cccc(C#N)c4)c3=N)Oc3ccc4ccccc4c32)c1 (stereo not given)	inactive	–
O=S(=O)(c1ccc2c(c1)OCCO2)N1CCN(S(=O)(=O)c2c(F)cccc2F)CC1	inactive	–
Cc1nnc(NC(=O)c2nc(S(=O)(=O)Cc3ccccc3)ncc2Cl)s1	inactive	–
O=C1CCc2cc([S+](=O)([O-])NC3CCOCC3)ccc2N1	inactive	–
CCC(=O)N1CCc2cc(CNC(=O)Nc3cc(OC)c(OC)c(OC)c3)ccc21	inactive	–
CNc1cccc(S(=O)(=O)N2CCCN(S(=O)(=O)c3ccc4c(c3)OCCO4)CC2)c1	inactive	–
O=C(O)Cc1cc(F)c(S(=O)(=O)N2CCN(S(=O)(=O)c3ccc4c(c3)OCCO4)CC2)cc1F	inactive	–
COc1cccc(-c2nnc(Nc3nc4c(OC)cccc4s3)o2)c1	inactive	–
COCCn1c(C)cc(O)c(C(c2ccc(OC)cc2)N2CCN(c3ccccc3)CC2)c1=O (stereo not given)	inactive	–
C[C@@H]1O[C@H](O[C@@H]2C(O)[C@H](O)[C@@H](CO)O[C@H]2Oc2cc(O)c3c(=O)cc(-c4ccc(O)cc4)oc3c2)[C@H](O)[C@H](O)[C@H]1O (stereo not given in full)	inactive	–
CCCCN(C)CCCNC(=O)CN1C(=O)COc2ccc(S(=O)(=O)N3CCC(C)CC3)cc21	inactive	–
COc1ccc(CNC(=O)c2ccc(NC(=O)N3CCCCc4ccccc43)cc2)cc1	inactive	–
CC(CCc1ccccc1)NC(=O)Cn1c(=O)nc(-c2ccccc2F)c2cc(Cl)ccc21 (stereo not given)	inactive	–

— PubChem BioAssay AID1845227 (National Center for Advancing Translational Sciences (NCATS), 2023)
